# Compound activity from PubChem BioAssay.
# BAZ2B inh: qHTS Assay for Inhibitors of BAZ2B; Potency, µM (titrated, usually from 114 µM), inactives show top-dose activity change, negative = inhibition, hits mostly inhibitors; 360,000 compounds, 4.4% hits; Bromodomain adjacent to zinc finger domain protein 2B (Homo sapiens), Q9UIF8; AID 504333, 2011; AlphaScreen BAZ2B-H3K14Ac peptide displacement; further: potency means the concentration at half of the fitted maximal effect; on the % scale 0 is the no-effect control and ±100 the full control effect; nearly all actives have a fitted effect of over 60% in size
#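 BAZ2B 50 nM plus b-H3(5-23)K14Ac 50 nM, PBS pH 7.4/0.01% Tween-20, 30 min RT; compound added (max 110 uM), 30 min RT; streptavidin donor/Ni-chelate acceptor beads 10 ug/mL final, 20 min dark; AlphaScreen read.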
# Six1-Eya2 blk: qHTS Assay for Inhibitors of the Six1/Eya2 Interaction; activity change, % (concentration not given with the values); AlphaScreen GST-Six1/His-Eya2 binding, biochemical; active compounds read low; Homeobox protein SIX1 (Homo sapiens) + Protein phosphatase EYA2 (Homo sapiens), …; 360,000 compounds, 0.56% hits; in the data active means activity change below about -65%; inconclusive means mostly about -30% to -63%; further: on the % scale 0 is the no-effect control and ±100 the full control effect
#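 Homogeneous AlphaScreen proximity assay pairing GST-Six1 with His-tagged Eya2 (added as 5X mix: 250 nM and 500 nM) in 50 mM Tris pH 8.0, 300 mM NaCl, 1 mM TCEP. Glutathione donor and nickel acceptor beads; 1 h, 37 °C, dark.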
# CtBP-E1A inh: qHTS Assay for Inhibitors of the CtBP/E1A Interaction | CtBP / adenovirus E1A interaction (AlphaScreen) | AlphaScreen GST-E1A/His-CtBP binding, 1536-well; active compounds read low | activity change, % (test concentration not listed) | 340,000 compounds, 0.49% hits; in the data active means activity change below about -65%; inconclusive means mostly about -30% to -63%; further: on the % scale 0 is the no-effect control and ±100 the full control effect
#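 GST-E1A and His-tagged CtBP (125 nM each as 5X stock) were preincubated with pin-transferred compound for 2 h at 37 °C in the dark, then glutathione donor and nickel acceptor beads were added for 1 h before AlphaScreen reading.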
# G9a inh: qHTS Assay for Inhibitors of Histone Lysine Methyltransferase G9a; G9a H3K9 monomethylation, AlphaScreen, 2 h; Potency, µM (highest dose often 102 µM), inactives show top-dose activity, negative = inhibition, usual class: inhibitors; 350,000 compounds, 8.8% hits; AID 504332, 2011; further: potency means the concentration at half of the fitted maximal effect; on the % scale 0 is the no-effect control and ±100 the full control effect; nearly all actives have a fitted effect of over 75% in size
#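 G9a (20 nM) was preincubated 15 min with compound, then reacted 2 h at room temperature with 500 nM biotin-H3K9 peptide and 20 µM SAM. Monomethyl-H3K9 detected by AlphaScreen using anti-H3K9me1 antibody.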
# HP1b chromo inh: HTS for Inhibitors of HP1-beta Chromodomain Interactions with Methylated Histone Tails. Potency, µM (series often up to 114 µM), inactives show at the highest dose activity change, negative = inhibition, usual class: inhibitors. AlphaScreen HP1-beta / biotin-H3K9me3 peptide binding. 390,000 compounds, 0.56% hits. AID 540317, 2011. Chromobox protein homolog 1 (Homo sapiens), P83916; further: potency means the concentration at half of the fitted maximal effect; nearly all actives have a fitted effect of over 70% in size
#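 HP1-beta protein (50 nM final) preincubated 30 min at room temperature with biotinylated H3(1-18)K9me3 peptide (50 nM) in PBS pH 7.4, 0.01% Tween-20, then compound added for 30 min. AlphaScreen streptavidin donor/nickel chelate acceptor beads (10 ug/mL final), 30 min dark, luminescence read.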
# JMJD2A Tudor: qHTS Assay for Inhibitors of JMJD2A-Tudor Domain; Lysine-specific demethylase 4A (Homo sapiens), O75164; AlphaScreen JMJD2A-Tudor / H3K4me3 peptide binding; Potency, µM (top dose mostly 114 µM), for inactives: top-dose activity change, negative = inhibition, actives largely listed as inhibitors; 390,000 compounds, 4.4% hits; AID 504339, 2011; further: potency means the concentration at half of the fitted maximal effect; on the % scale 0 is the no-effect control and ±100 the full control effect; nearly all actives have a fitted effect of over 50% in size
# Target sequence (O75164 whole entry, looked up, the tested form may be a part): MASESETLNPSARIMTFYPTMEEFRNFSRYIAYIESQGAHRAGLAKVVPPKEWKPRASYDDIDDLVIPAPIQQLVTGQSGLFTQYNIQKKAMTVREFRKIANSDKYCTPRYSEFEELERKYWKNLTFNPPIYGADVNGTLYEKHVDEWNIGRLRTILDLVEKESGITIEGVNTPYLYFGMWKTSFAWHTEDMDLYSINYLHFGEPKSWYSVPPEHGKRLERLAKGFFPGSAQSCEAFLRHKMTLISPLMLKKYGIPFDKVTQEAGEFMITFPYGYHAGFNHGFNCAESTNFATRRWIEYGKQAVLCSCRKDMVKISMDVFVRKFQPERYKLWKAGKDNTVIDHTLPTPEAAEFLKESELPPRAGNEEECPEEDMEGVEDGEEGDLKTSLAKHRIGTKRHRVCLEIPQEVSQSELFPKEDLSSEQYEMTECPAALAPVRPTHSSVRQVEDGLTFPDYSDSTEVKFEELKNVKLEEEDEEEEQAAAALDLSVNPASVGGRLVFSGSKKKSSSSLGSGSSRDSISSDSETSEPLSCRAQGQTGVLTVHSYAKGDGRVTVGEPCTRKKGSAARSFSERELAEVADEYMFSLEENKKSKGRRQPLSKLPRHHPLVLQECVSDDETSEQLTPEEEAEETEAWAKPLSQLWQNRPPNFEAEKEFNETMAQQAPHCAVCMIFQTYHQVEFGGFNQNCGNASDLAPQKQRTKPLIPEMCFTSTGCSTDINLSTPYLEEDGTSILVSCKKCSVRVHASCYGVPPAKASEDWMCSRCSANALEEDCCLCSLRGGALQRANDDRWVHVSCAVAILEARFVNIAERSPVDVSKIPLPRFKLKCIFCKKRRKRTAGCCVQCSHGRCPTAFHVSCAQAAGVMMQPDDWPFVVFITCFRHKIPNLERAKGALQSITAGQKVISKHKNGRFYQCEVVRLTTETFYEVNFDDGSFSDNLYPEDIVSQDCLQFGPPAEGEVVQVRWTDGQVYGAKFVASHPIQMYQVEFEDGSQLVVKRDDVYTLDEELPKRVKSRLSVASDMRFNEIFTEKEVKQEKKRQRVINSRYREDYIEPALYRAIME
# * hit, by the source's call; ? = inconclusive; nt = no result given; [ ] = remark or other dose. This is a sample that favours compounds with a hit; in the whole collection about 10% have one here. Unless noted, the call rests on the fitted dose curve; in most records, active means well fitted inhibition curve with a large enough effect; inconclusive means small, poorly fitted or top-dose-only effect; inactive means no such curve, though single readings can be large or run the other way.
SMILES,BAZ2B inh,Six1-Eya2 blk,CtBP-E1A inh,G9a inh,HP1b chromo inh,JMJD2A Tudor
COc1ccccc1NS(=O)(=O)c1cc(N)ccc1N1CCOCC1,nt,-2.2,3.4,nt,?,-30.8%
Cc1cc(C)c(C(=O)CSc2n[nH]c(-c3ccncc3)n2)c(C)c1,-10.3%,1.2,-17.6,nt,35.4%,-10.5%[57.1 µM]
Cc1ccc(CNc2nc3c([nH]2)c(=O)n(C)c(=O)n3C)cc1,6.0%,13.3,1.3,44.7µM*,12.2%,-12.5%
Cc1ccc(NC(=O)CNc2ccccc2N2CCCC2=O)cc1S(=O)(=O)N1CCOCC1,7.4%,1.9,-22.0,44.7µM*,13.4%,-10.3%
O=C(C1CN(C(=O)c2cc3cc(Cl)ccc3o2)c2ccccc2O1)N1CCCCC1 (stereo unspecified),-12.0%,-6.1,8.3,16.8%[12.7 µM],5.2%,-23.3%
Cc1ccc(-n2nc(C)c3c2OC(N)=C(C#N)C3c2ccc(C)o2)cc1 (stereo unspecified),10µM*,-0.7,-1.6,8.91µM*,-26.0%,11.2µM*
CCc1ccc(C(=O)NC(=S)Nc2ccc(N3CCOCC3)cc2)cc1,20µM*,-13.2,nt,6.31µM*,?,?
O=C(O)Cn1c(-c2cscn2)nc2ccccc21,?,3.9,0.0,44.7µM*,-4.8%,15.8µM*
CC(=O)N1c2ccc(S(=O)(=O)N(C)CC(=O)N(Cc3ccccc3)C(C)C)cc2CC1C (stereo unspecified),?,nt,nt,-9.9%[59 µM],21.3%,-8.1%
CCSc1ccc([C@@H]2[C@H]3C(=O)N(CC)C(=O)[C@H]3[C@]3(C(=O)OC)CCCCN23)cc1OC,nt,-20.5,nt,nt,34.3%,-26.1%
O=C(O)c1ccc2c(c1)C1C=CCC1C(c1cc3c(cc1Br)OCO3)N2 (stereo unspecified),-33.6%,-4.9,10.3,-44.8%,4.0%,-29.0%
CCc1ccccc1NC(=O)CSc1nc2n[nH]c(C)c2c(=N)n1-c1cccc(C)c1,8.2%,nt,nt,2.5%[59 µM],51.5%,-1.6%
CCOC(=O)C1=C[C@@]2(CC)CCCN3CCc4c(n1c1ccccc41)C32 (stereo partly specified),nt,nt,nt,-28.2%[2.33 µM],nt,nt
Cc1cc(C)c(-n2c(SCc3nc4ccccc4s3)n[nH]c2=O)c(C)c1,0.6%,-15.4,-13.6,1.9%,-5.4%,-29.9%
OCC[C@@H]1C[C@H](O)[C@@H](O)[C@]2(CCCO2)O1,nt,4.6,5.3,nt,65.4%,-8.6%
O=C(O)CC1S/C(=N/N=C/c2ccc(-c3ccccc3[N+](=O)[O-])o2)NC1=O (stereo unspecified),50.1µM*,-5.0,-15.0,-41.9%[2.33 µM],3.6%,?
O=C(O)Cn1c(P(=O)(O)c2ccccc2)nc2ccccc21,?,8.2,13.4,31.6µM*,-11.6%,35.5µM*
CCOc1cccc(C(=O)Nc2ccc(N(CC)CC)cc2)c1,39.8µM*,?,?,8.91µM*,?,25.1µM*
Cc1nc2c(-c3ccc(Cl)cc3)c(C)[nH]n2c(=O)c1Cc1ccccc1,3.6%,-76.1*,-81.5*,-26.2%,-5.2%,-31.2%
Cc1cccc(C2C3=C(Nc4[nH]n(-c5ccccc5)c(=O)c42)c2ccccc2C3=O)c1 (stereo unspecified),31.6µM*,-10.6,-16.7,20µM*,?,35.5µM*
Cc1[nH]n2c(=O)c3c(nc2c1-c1ccc(F)cc1)CCCC3,-3.6%,-6.3,-8.2,4.6%,19.2%,-11.0%
Cc1ccc(-n2c(C)nnc2SCC(=O)N(C)c2c(N)n(Cc3ccccc3)c(=O)[nH]c2=O)cc1,9.5%,2.0,-0.3,?,31.8%,-4.0%
Cc1cccc(C(=O)NC(=S)N2CCN(C)CC2)c1,-30.7%,2.4,1.8,79.4µM*,10.9%,-16.7%
Cc1ccc(C(=O)OCC(=O)Nc2cccc(S(=O)(=O)NC3=NCCCCC3)c2)c(C)c1,nt,?,-14.8,?,27.9%,-28.0%
COc1ccc(NC(=O)c2cccc(N3C(=O)c4ccc(C(=O)Nc5ccc(OC)c(O)c5)cc4C3=O)c2)cc1O,-19.4%,?,-65.8*,15.5%,-6.2%,?
SMILES,BAZ2B inh,Six1-Eya2 blk,CtBP-E1A inh,G9a inh,HP1b chromo inh,JMJD2A Tudor
CCCN(CC1CC1)C(=S)NC(=O)c1ccc(S(=O)(=O)N2CCOCC2)cc1,nt,-4.6,4.9,28.2µM*,8.7%,-19.9%
O=[N+]([O-])c1ccc(O)c(C=Nc2cccc3ccccc23)c1,-10.8%,-4.6,-10.1,50.1µM*,-11.2%,-20.5%
CCc1nc2ccc(C(=O)N(C)Cc3ccccc3)cn2c1N(C)Cc1ccc(OC)cc1,nt,-11.1,-8.5,nt,nt,nt
CC(Sc1nnc(N)s1)C(=O)NNC(=O)c1cccc(Cl)c1 (stereo unspecified),nt,-2.9,-3.8,nt,32.8%,6.2%
COc1ccc(CCN2C(=O)CC(Cc3ccc(C)cc3)C2=O)cc1OC (stereo unspecified),1.5%,11.6,14.4,-1.6%[0.501 µM],-6.4%,10µM*
CC(C)c1ccc(N2C(=O)CC(Sc3nc4ccccc4o3)C2=O)cc1 (stereo unspecified),-0.2%,3.7,8.3,44.7µM*,56.7%,-15.4%
CN(C)C(=O)c1cn(-c2ccccc2)nc1-c1cc2ccccc2o1,-15.0%,-0.5,-1.6,4.0%[12.7 µM],12.9%,-9.9%
CC[C@]12c3[nH]c4cc(-c5ccco5)ccc4c3CCN1C(=O)[C@@H](CC(=O)NCCN1CCOCC1)C[C@@H]2C(=O)N1CCN(C(=O)C2CC2)CC1,nt,2.1,0.1,nt,37.3%,-13.7%
c1ccc(-c2nc(N3CCCCCC3)c3ccccc3n2)nc1,50.1µM*,-75.2*,-72.8*,-31.1%,35.7%,?
CCn1c(CN2CCC(C)CC2)nc2cc(NC(=O)c3ccc([N+](=O)[O-])cc3)ccc21,-2.0%,nt,nt,-2.7%[59 µM],19.9%,-11.6%
COc1ccccc1-c1noc(-c2ccc(NC(C)C)c([N+](=O)[O-])c2)n1,?,nt,nt,-33.4%[59 µM],58.6%,-0.3%
CC(C)(C)C1CCC(=NNC(=O)C(=O)NC2CCCCC2)CC1 (stereo unspecified),-34.3%,-11.2,26.5,?,15.4%,79.4µM*
COc1ccc(Nc2cc(C(=O)NCCCN3CCN(c4ccccc4F)CC3)c3ccccc3n2)c(OC)c1,nt,nt,nt,12.6µM*,-33.5%,10µM*
COc1ccc(CCNC(=O)CCc2ccc(OC)cc2)cc1,-0.9%,2.3,4.4,29.3%,47.6%,-18.3%
Cc1ccc(CN(C)C(=O)c2cc(Br)c(Br)s2)o1,3.1%,-4.5,10.9,44.7µM*,33.7%,-10.7%
CC(=O)Nc1ccc(CN2CCCCCCC2)cc1,?,3.0,3.4,-44.4%[59 µM],?,3.16µM*
